Drawing on PubChem BioAssay (NCI), this text covers growth for eight compounds.

This is part of a sample that, as a whole, favours compounds with a hit. Of some 83,000 tested, about 20% had one in any assay.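 Activity criterion: percent growth below 10, measured after cells in 96-well plates were exposed to a single compound concentration for 48 hours.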 Values without a mark were called inactive. The source made the active and inactive calls.

Among the test systems are NCI-H23 lung; NCI-H226 lung; NCI-H322M lung; HOP-62 NSCLC; NCI-H460 lung; NCI-H522 lung; A549/ATCC NSCLC; 786-0 renal; COLO 205 colon; DU-145 prostate; K-562 leukemia; MALME-3M melanoma; MDA-MB-231 breast; RXF 393 renal; SF-268 CNS; SF-295 CNS; SF-539 CNS; UACC-257 melanoma; M14 melanoma.
Holding throughout (assay): NCI-60 one-dose screen, 48 h (100 = growth as untreated, 0 = no growth, -100 = all killed)
Common to all, as to settings: 10 µM unless noted

As to `CC(=O)O[C@H]1CC[C@]2(C)[C@H]3CC=C4[C@@H]5CC(C)(C)CC[C@]5(C(=O)OCC(COC(=O)C(Cl)Cl)(COC(=O)C(Cl)Cl)NC(=O)C(Cl)Cl)CC[C@@]4(C)[C@]3(C)CC[C@H]2C1(C)C`, the growth in the experiment with NCI-H23 lung is 87.6%; in the experiment on NCI-H226 lung, 94.2%; in the experiment with NCI-H322M lung it was 89.1%; with HOP-62 NSCLC, 79%; in the experiment on NCI-H460 lung, 49.4%; in the experiment on NCI-H522 lung it was 41.1%. Also, the growth is 31.5% with A549/ATCC NSCLC; 63.9% with 786-0 renal; 47.8% with COLO 205 colon; 62.2% with DU-145 prostate; 38.8% with K-562 leukemia; 83.1% in the experiment with MALME-3M melanoma. Also, the growth in the experiment with MDA-MB-231 breast is 82.9%; in the experiment with RXF 393 renal it was 74.7%; with SF-268 CNS it was 56.1%; in the experiment with SF-295 CNS, 80.4%; in the experiment on SF-539 CNS, 86.8%; in the experiment on UACC-257 melanoma, 42.5%. In addition, in the experiment with M14 melanoma, the growth was 67.2%.

Consider `C=C(C)[C@@H]1CC[C@]2(C(=O)NC(COC(=O)C(Cl)Cl)(COC(=O)C(Cl)Cl)COC(=O)C(Cl)Cl)CC[C@]3(C)[C@H](CC[C@@H]4[C@@]5(C)CC[C@H](OC(C)=O)C(C)(C)[C@@H]5CC[C@]43C)[C@@H]12`, for which the growth with NCI-H23 lung is 72%; with NCI-H226 lung, 84.2%; in the experiment on NCI-H322M lung, 88.8%; with HOP-62 NSCLC it was 82.7%; with NCI-H460 lung it was 15.8%; with NCI-H522 lung, 48.1%. The growth in the experiment with A549/ATCC NSCLC is 27.7%; with 786-0 renal it was 37.3%; in the experiment with COLO 205 colon, 36.1%; in the experiment with DU-145 prostate, 50.7%; in the experiment on K-562 leukemia, 25.2%; in the experiment with MALME-3M melanoma, 96.2%. For the same compound, the growth in the experiment on MDA-MB-231 breast is 54.1%; with RXF 393 renal, 42.6%; with SF-268 CNS, 58.8%; in the experiment with SF-295 CNS, 60.9%; with SF-539 CNS it was 76.5%; in the experiment with UACC-257 melanoma, 79.5%. For the same compound, the growth in the experiment on M14 melanoma is 59.9%.

As for `CC(C)CCSc1nc(Nc2ccccc2)c(C#N)c(-c2ccc(F)cc2)n1`, the growth in the experiment on NCI-H23 lung was 74.4%; with NCI-H226 lung it was 90.7%; in the experiment with NCI-H322M lung it was 49.8%; in the experiment with HOP-62 NSCLC, 56.5%; with NCI-H460 lung, 6.55% (active); in the experiment on NCI-H522 lung, 61%. In addition, the growth was 25.3% in the experiment with A549/ATCC NSCLC; -9.8% (active) with 786-0 renal; 18.6% in the experiment with COLO 205 colon; 82.3% in the experiment with DU-145 prostate; 38.8% with K-562 leukemia; 68.4% in the experiment with MALME-3M melanoma. The growth in the experiment with MDA-MB-231 breast was 46.2%; in the experiment on RXF 393 renal, 82%; in the experiment on SF-268 CNS, 79.1%; in the experiment on SF-295 CNS, 34.5%; in the experiment on SF-539 CNS, 52.7%; with UACC-257 melanoma, 52.7%. Further, in the experiment with M14 melanoma, the growth was 70.1%.

`NS(=O)(=O)c1ccc(CCn2c(SCC(=O)N/N=C/c3ccccc3O)nc3ccccc3c2=O)cc1`: the growth with NCI-H23 lung was 65.4%; in the experiment on NCI-H226 lung, 51.1%; with NCI-H322M lung, 77.5%; with HOP-62 NSCLC, 44.4%; in the experiment on NCI-H460 lung, 23.1%; in the experiment on NCI-H522 lung, 8.06% (active). For the same compound, the growth is 53.9% in the experiment with A549/ATCC NSCLC; 41.7% in the experiment on 786-0 renal; 49.9% with COLO 205 colon; 42.7% in the experiment on DU-145 prostate; 9.2% (active) with K-562 leukemia; 62.3% with MALME-3M melanoma. Besides, the growth was 63.4% in the experiment on MDA-MB-231 breast; 46.7% in the experiment on RXF 393 renal; 55.8% in the experiment on SF-268 CNS; 39.7% in the experiment on SF-295 CNS; 25.6% with SF-539 CNS; 55.6% in the experiment on UACC-257 melanoma. The growth in the experiment on M14 melanoma was 41.5%.

As for `CN(C)c1nc(-c2cccs2)n2nc(-c3ccc(Cl)cc3)cc2n1`, the growth was 61.9% in the experiment with NCI-H23 lung; -25.5% (active) with NCI-H226 lung; 11.8% with NCI-H322M lung; -39.5% (active) in the experiment with HOP-62 NSCLC; -1.56% (active) with NCI-H460 lung; 39.9% in the experiment with NCI-H522 lung. Further, the growth was 10.9% with A549/ATCC NSCLC; -40.7% (active) with 786-0 renal; 39.1% in the experiment on COLO 205 colon; 72.2% in the experiment with DU-145 prostate; 73.7% with K-562 leukemia; 57.6% with MALME-3M melanoma. In addition, the growth was 19.3% in the experiment on MDA-MB-231 breast; 13.3% in the experiment with RXF 393 renal; 55% in the experiment with SF-268 CNS; -5.01% (active) in the experiment on SF-295 CNS; 47.5% with SF-539 CNS; 79.6% in the experiment with UACC-257 melanoma. Also, in the experiment on M14 melanoma, the growth is 61.4%.

Regarding `Cc1nc(N)nc2c1CCC(Nc1ccccc1)S2` (configuration not stated), the growth is 104% with NCI-H23 lung; 99.1% in the experiment with NCI-H226 lung; 101% in the experiment with NCI-H322M lung; 112% with HOP-62 NSCLC; 109% with NCI-H460 lung; 91% in the experiment on NCI-H522 lung. Further, the growth is 97.6% in the experiment on A549/ATCC NSCLC; 103% in the experiment with 786-0 renal; 107% in the experiment on COLO 205 colon; 106% in the experiment on DU-145 prostate; 93.4% with K-562 leukemia; 96.3% in the experiment on MALME-3M melanoma. Also, the growth was 106% in the experiment on MDA-MB-231 breast; 107% with RXF 393 renal; 94.7% in the experiment on SF-268 CNS; 104% in the experiment on SF-295 CNS; 96.7% with SF-539 CNS; 101% with UACC-257 melanoma. Further, the growth in the experiment on M14 melanoma is 108%.

As for `Oc1c(C(Nc2cccc3ccccc23)c2ccccc2)ccc2cccnc12` (configuration not stated), the growth in the experiment on NCI-H23 lung was 41.8%; in the experiment with NCI-H226 lung, 50.6%; with NCI-H322M lung it was 37.2%; in the experiment on HOP-62 NSCLC it was 52.2%; in the experiment on NCI-H460 lung, 5.7% (active); in the experiment with NCI-H522 lung, 16.1%. Besides, the growth with A549/ATCC NSCLC was 33.6%; in the experiment on 786-0 renal, -13.6% (active); with COLO 205 colon, 38%; in the experiment on DU-145 prostate it was 35%; with K-562 leukemia, 11.6%; with MALME-3M melanoma it was 31.7%. The growth was 17.8% with MDA-MB-231 breast; 69.4% in the experiment with RXF 393 renal; 23.4% in the experiment on SF-268 CNS; 7.99% (active) with SF-295 CNS; 43.3% with SF-539 CNS; 22.5% with UACC-257 melanoma. For the same compound, in the experiment with M14 melanoma, the growth is 0.701% (active).

In the case of `CN(C)CC(=O)c1ccc2cc(Br)c3ccccc3c2c1`, the growth was 74.1% in the experiment on NCI-H23 lung; 88.1% in the experiment with NCI-H226 lung; 75.7% in the experiment on NCI-H322M lung; 83.2% with HOP-62 NSCLC; 59.4% with NCI-H460 lung; 9.3% (active) in the experiment with NCI-H522 lung. The growth is 51.5% with A549/ATCC NSCLC; 47.4% with 786-0 renal; 74.1% in the experiment on COLO 205 colon; 77.8% in the experiment on DU-145 prostate; 38.5% in the experiment on K-562 leukemia; 106% with MALME-3M melanoma. Besides, the growth with MDA-MB-231 breast was 76.4%; in the experiment with RXF 393 renal, 72.2%; in the experiment on SF-268 CNS, 77.6%; in the experiment with SF-295 CNS, 82.8%; in the experiment on SF-539 CNS, 79.5%; in the experiment with UACC-257 melanoma, 66%. Besides, in the experiment on M14 melanoma, the growth was 77.2%.
